# From the supplement of paper PMC10037445
# Over roughly 2,900 compounds, “NF-kB SEAP reporter activity, fold change vs agonist alone” has its median near 0.99; the highest 2% begin near 2.6. The full list was thinned out, with the highest values kept by preference.
# How the values were obtained:
# RAW-Dual [1] = test: NF-kB SEAP reporter activity, fold change vs agonist alone; higher = enhanced NF-kB activity
# Summary of the method: (§1)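 Cytotoxic wells were those whose IncuCyte confluency was below 70% of agonist controls in both mask sets. The cells were RAW-Dual macrophages at 50,000 cells/well in DMEM on 384-well plates, dosed with 50 nL of library stock by pin tool, stimulated with a PRR agonist 1 h later, and kept at 37 °C, 5% CO2 for 20 hours. IRF and NF-κB reporter activity, as fold change over agonist-alone wells, came from supernatant read by QuantiLuc luminescence and QuantiBlue absorbance, respectively.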
# RAW-Dual [2] = test: NF-kB SEAP reporter activity, fold change vs agonist alone; cytotoxicity flag (confluency mask): cytotoxic (confluency <70% of control); higher = enhanced NF-kB activity
# Summary of the method: as §1
# RAW-Dual [3] = test: NF-kB SEAP reporter activity, fold change vs agonist alone; cytotoxicity flag (confluency mask): not cytotoxic; higher = enhanced NF-kB activity
# Summary of the method: as §1
# [4] = library stock concentration (final ~1000-fold dilution): 10 mM, cytotoxicity flag (confluency mask): not cytotoxic, agonist: Imiquimod (TLR7) […]
# [5] = library stock concentration (final ~1000-fold dilution): 10 mM, cytotoxicity flag (confluency mask): not cytotoxic, agonist: MPLA (TLR4) […]
# [6] = agonist: ODN 1826 (TLR9) 0.5 ug/mL
# [7] = agonist: Pam2CSK4 (TLR2/6) 0.1 ug/mL
# [8] = agonist: Pam3CSK4 (TLR2/1) 0.1 ug/mL
# [9] = library stock concentration (final ~1000-fold dilution): 10 mM, cytotoxicity flag (confluency mask): cytotoxic (confluency <70% of control), agonist: Imiquimod (TLR7) […]
# [10] = library stock concentration (final ~1000-fold dilution): 10 mM, cytotoxicity flag (confluency mask): cytotoxic (confluency <70% of control), agonist: MPLA (TLR4) […]
# [11] = library stock concentration (final ~1000-fold dilution): 2 mM, cytotoxicity flag (confluency mask): not cytotoxic, agonist: Imiquimod (TLR7) […]
# [12] = library stock concentration (final ~1000-fold dilution): 2 mM, cytotoxicity flag (confluency mask): not cytotoxic, agonist: MPLA (TLR4) […]
compound,measurement,setting,value
CC(=N)NCc1cccc(CN)c1.Cl.Cl,NF-kB SEAP reporter activity,RAW-Dual [1]; [4],1.08
same,NF-kB SEAP reporter activity,RAW-Dual [1]; [5],1.03
CNC1CCC(c2ccc(Cl)c(Cl)c2)c2ccccc21.Cl (centres undefined) (library stock concentration (final ~1000-fold dilution): 10 mM),NF-kB SEAP reporter activity,RAW-Dual [2]; agonist: LPS (TLR4) 0.1 ug/mL,0.879
same,NF-kB SEAP reporter activity,RAW-Dual [2]; [6],0.405
same,NF-kB SEAP reporter activity,RAW-Dual [2]; [7],0.42
same,NF-kB SEAP reporter activity,RAW-Dual [2]; [8],0.484
CNC1CCC(c2ccc(Cl)c(Cl)c2)c2ccccc21.Cl (centres undefined),NF-kB SEAP reporter activity,RAW-Dual [1]; [9],1.64
same,NF-kB SEAP reporter activity,RAW-Dual [1]; [10],1.56
CC(C)(C)c1ccc(Cn2nc(-c3ccc(Cl)cc3)cc2C(=O)NO)cc1,NF-kB SEAP reporter activity,RAW-Dual [1]; [4],1.47
same,NF-kB SEAP reporter activity,RAW-Dual [1]; [5],1.5
CC(C)(C)c1ccc(Cn2nc(-c3ccc(Cl)cc3)cc2C(=O)NO)cc1 (library stock concentration (final ~1000-fold dilution): 10 mM),NF-kB SEAP reporter activity,RAW-Dual [3]; agonist: LPS (TLR4) 0.1 ug/mL,1.32
same,NF-kB SEAP reporter activity,RAW-Dual [3]; [6],1.24
same,NF-kB SEAP reporter activity,RAW-Dual [3]; [7],0.824
same,NF-kB SEAP reporter activity,RAW-Dual [3]; [8],0.964
COC1/C=C/OC2(C)Oc3c(C)c(O)c4c(O)c(c(/C=N/N5CCN(C)CC5)c(O)c4c3C2=O)NC(=O)/C(C)=C/C=C/C(C)C(O)C(C)C(O)C(C)C(OC(C)=O)C1C (centres undefined) (library stock concentration (final ~1000-fold dilution): 10 mM),NF-kB SEAP reporter activity,RAW-Dual [3]; agonist: LPS (TLR4) 0.1 ug/mL,0.987
same,NF-kB SEAP reporter activity,RAW-Dual [3]; [6],0.979
same,NF-kB SEAP reporter activity,RAW-Dual [3]; [7],0.906
same,NF-kB SEAP reporter activity,RAW-Dual [3]; [8],0.892
COC1/C=C/OC2(C)Oc3c(C)c(O)c4c(O)c(c(/C=N/N5CCN(C)CC5)c(O)c4c3C2=O)NC(=O)/C(C)=C/C=C/C(C)C(O)C(C)C(O)C(C)C(OC(C)=O)C1C (centres undefined),NF-kB SEAP reporter activity,RAW-Dual [1]; [4],0.886
same,NF-kB SEAP reporter activity,RAW-Dual [1]; [5],0.877
O=C(O)c1ccc(CSc2nc(-c3ccccc3)cc(N3CCN(c4ccccc4Cl)CC3)n2)cc1 (library stock concentration (final ~1000-fold dilution): 10 mM),NF-kB SEAP reporter activity,RAW-Dual [3]; agonist: LPS (TLR4) 0.1 ug/mL,0.736
same,NF-kB SEAP reporter activity,RAW-Dual [3]; [6],0.584
same,NF-kB SEAP reporter activity,RAW-Dual [3]; [7],0.248
same,NF-kB SEAP reporter activity,RAW-Dual [3]; [8],0.392
O=C(O)c1ccc(CSc2nc(-c3ccccc3)cc(N3CCN(c4ccccc4Cl)CC3)n2)cc1,NF-kB SEAP reporter activity,RAW-Dual [1]; [4],0.515
same,NF-kB SEAP reporter activity,RAW-Dual [1]; [5],0.868
CC(C)CC(NC(=O)CNC(=O)c1cc(Cl)ccc1Cl)B1OC(=O)CC(CC(=O)O)(C(=O)O)O1 (centres undefined),NF-kB SEAP reporter activity,RAW-Dual [1]; [4],0.956
same,NF-kB SEAP reporter activity,RAW-Dual [1]; [5],0.913
CC(C)CC(NC(=O)CNC(=O)c1cc(Cl)ccc1Cl)B1OC(=O)CC(CC(=O)O)(C(=O)O)O1 (centres undefined) (library stock concentration (final ~1000-fold dilution): 10 mM),NF-kB SEAP reporter activity,RAW-Dual [3]; agonist: LPS (TLR4) 0.1 ug/mL,0.585
same,NF-kB SEAP reporter activity,RAW-Dual [3]; [6],0.938
same,NF-kB SEAP reporter activity,RAW-Dual [3]; [7],0.905
same,NF-kB SEAP reporter activity,RAW-Dual [3]; [8],0.999
O=c1cc(N2CCOCC2)oc2c(-c3ccccc3)cccc12 (library stock concentration (final ~1000-fold dilution): 10 mM),NF-kB SEAP reporter activity,RAW-Dual [2]; agonist: LPS (TLR4) 0.1 ug/mL,1.81
same,NF-kB SEAP reporter activity,RAW-Dual [2]; [6],1.34
same,NF-kB SEAP reporter activity,RAW-Dual [2]; [7],0.984
same,NF-kB SEAP reporter activity,RAW-Dual [2]; [8],1.19
O=c1nc(N2CCOCC2)oc2c(-c3cccc4c3sc3ccccc34)cccc12 (library stock concentration (final ~1000-fold dilution): 10 mM),NF-kB SEAP reporter activity,RAW-Dual [3]; agonist: LPS (TLR4) 0.1 ug/mL,3.45
same,NF-kB SEAP reporter activity,RAW-Dual [3]; [6],1.08
same,NF-kB SEAP reporter activity,RAW-Dual [3]; [7],0.718
same,NF-kB SEAP reporter activity,RAW-Dual [3]; [8],1.38
O=c1cc(N2CCOCC2)oc2c(-c3cccc4c3sc3ccccc34)cccc12 (library stock concentration (final ~1000-fold dilution): 2 mM),NF-kB SEAP reporter activity,RAW-Dual [3]; agonist: LPS (TLR4) 0.1 ug/mL,5.39
same,NF-kB SEAP reporter activity,RAW-Dual [3]; [6],1.43
same,NF-kB SEAP reporter activity,RAW-Dual [3]; [7],1.05
same,NF-kB SEAP reporter activity,RAW-Dual [3]; [8],2.43
O=c1cc(N2CCOCC2)oc2c(-c3ccccc3)cccc12,NF-kB SEAP reporter activity,RAW-Dual [1]; [9],1.07
same,NF-kB SEAP reporter activity,RAW-Dual [1]; [10],1.63
O=c1cc(N2CCOCC2)oc2c1ccc1ccccc12 (library stock concentration (final ~1000-fold dilution): 2 mM),NF-kB SEAP reporter activity,RAW-Dual [3]; agonist: LPS (TLR4) 0.1 ug/mL,1.12
same,NF-kB SEAP reporter activity,RAW-Dual [3]; [6],1
same,NF-kB SEAP reporter activity,RAW-Dual [3]; [7],0.982
same,NF-kB SEAP reporter activity,RAW-Dual [3]; [8],1.07
O=c1cc(N2CCOCC2)oc2c(-c3cccc4c3sc3ccccc34)cccc12,NF-kB SEAP reporter activity,RAW-Dual [1]; [11],1.46
same,NF-kB SEAP reporter activity,RAW-Dual [1]; [12],2.31
O=c1cc(N2CCOCC2)oc2c1ccc1ccccc12,NF-kB SEAP reporter activity,RAW-Dual [1]; [11],1.04
same,NF-kB SEAP reporter activity,RAW-Dual [1]; [12],0.989
O=c1nc(N2CCOCC2)oc2c(-c3cccc4c3sc3ccccc34)cccc12,NF-kB SEAP reporter activity,RAW-Dual [1]; [4],1.1
same,NF-kB SEAP reporter activity,RAW-Dual [1]; [5],1.85
CC(=O)N1CCCC1C(=O)NC(Cc1c[nH]cn1)C(=O)NC(CO)C(=O)NC(CS)C(=O)NC(CC(N)=O)C(N)=O (centres undefined),NF-kB SEAP reporter activity,"RAW-Dual [1]; library stock concentration (final ~1000-fold dilution): 10 mM water, cytotoxicity flag (confluency mask): not cytotoxic, agonist: Imiquimod (TLR7) […]",0.979
same,NF-kB SEAP reporter activity,"RAW-Dual [1]; library stock concentration (final ~1000-fold dilution): 10 mM water, cytotoxicity flag (confluency mask): not cytotoxic, agonist: MPLA (TLR4) […]",1.06
CC(=O)N1CCCC1C(=O)NC(Cc1c[nH]cn1)C(=O)NC(CO)C(=O)NC(CS)C(=O)NC(CC(N)=O)C(N)=O (centres undefined) (library stock concentration (final ~1000-fold dilution): 10 mM water),NF-kB SEAP reporter activity,RAW-Dual [3]; agonist: LPS (TLR4) 0.1 ug/mL,1.15
same,NF-kB SEAP reporter activity,RAW-Dual [3]; [6],1.22
same,NF-kB SEAP reporter activity,RAW-Dual [3]; [7],1.19
same,NF-kB SEAP reporter activity,RAW-Dual [3]; [8],1.02
CC(C)COc1ccc(CNC(=O)N(Cc2ccc(F)cc2)C2CCN(C)CC2)cc1.CC(C)COc1ccc(CNC(=O)N(Cc2ccc(F)cc2)C2CCN(C)CC2)cc1.O=C(O)C(O)C(O)C(=O)O,NF-kB SEAP reporter activity,RAW-Dual [1]; [9],0.496
same,NF-kB SEAP reporter activity,RAW-Dual [1]; [10],1.23
CC(C)COc1ccc(CNC(=O)N(Cc2ccc(F)cc2)C2CCN(C)CC2)cc1.CC(C)COc1ccc(CNC(=O)N(Cc2ccc(F)cc2)C2CCN(C)CC2)cc1.O=C(O)C(O)C(O)C(=O)O (library stock concentration (final ~1000-fold dilution): 10 mM),NF-kB SEAP reporter activity,RAW-Dual [2]; agonist: LPS (TLR4) 0.1 ug/mL,0.205
same,NF-kB SEAP reporter activity,RAW-Dual [2]; [6],0.239
same,NF-kB SEAP reporter activity,RAW-Dual [2]; [7],0.0981
same,NF-kB SEAP reporter activity,RAW-Dual [2]; [8],0.143
CCNC1=NC2C(OC(CO)C(O)C2O)S1 (centres undefined) (library stock concentration (final ~1000-fold dilution): 10 mM),NF-kB SEAP reporter activity,RAW-Dual [3]; agonist: LPS (TLR4) 0.1 ug/mL,1.15
same,NF-kB SEAP reporter activity,RAW-Dual [3]; [6],1.17
same,NF-kB SEAP reporter activity,RAW-Dual [3]; [7],1.04
same,NF-kB SEAP reporter activity,RAW-Dual [3]; [8],1.5
CCNC1=NC2C(OC(CO)C(O)C2O)S1 (centres undefined),NF-kB SEAP reporter activity,RAW-Dual [1]; [4],1
same,NF-kB SEAP reporter activity,RAW-Dual [1]; [5],1.17
